Experimental data taken from PubChem BioAssay (NCI).
Compounds without any hit were thinned out: in the full panel of roughly 83,000, 20% have a hit.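 Single-concentration screen, 48 h exposure, 96-well plates. Endpoint: percent growth. Below 10 = active.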 Active and inactive are the calls of the source.

Assays:
Test in all cases: NCI-60 one-dose screen, 48 h (100 = growth as untreated, 0 = no growth, -100 = all killed)
Conditions in all cases: 10 µM unless noted
NCI/ADR-RES ovarian = tested on: NCI/ADR-RES ovarian
T-47D breast = tested on: T-47D breast
BT-549 breast = tested on: BT-549 breast
MDA-MB-435 melanoma = tested on: MDA-MB-435 melanoma
SW-620 colon = tested on: SW-620 colon
MCF7 breast = tested on: MCF7 breast
HCT-116 colon = tested on: HCT-116 colon
HCC-2998 colon = tested on: HCC-2998 colon
KM12 colon = tested on: KM12 colon

Measured: growth

O=C1NC(=O)C(=Cc2ccc(OCCCCC3CCCCC3)c(Cl)c2)C(=O)N1
inactive: NCI/ADR-RES ovarian 107% | T-47D breast 91.6% | BT-549 breast 95.1% | MDA-MB-435 melanoma 102% | SW-620 colon 98% | MCF7 breast 88.8% | HCT-116 colon 91.3% | HCC-2998 colon 102% | KM12 colon 104%

COC(=O)CC[C@H](Cc1ccccc1)NC(=O)c1csc([C@@H](C[C@H](C(C)C)N(C)C(=O)[C@@H](NC(=O)[C@H]2CCCCN2C)C(C)C)OC(C)=O)n1
active: BT-549 breast -22.4% | MDA-MB-435 melanoma 1.58%
inactive: NCI/ADR-RES ovarian 30.4% | T-47D breast 77.8% | SW-620 colon 35.8% | MCF7 breast 17.1% | HCT-116 colon 20.8% | HCC-2998 colon 42.4% | KM12 colon 24.8%

O=C(CC1(O)C(=O)N(Cc2ccccc2)c2ccccc21)c1ccc(C(=O)NCC2CCC3(CC2)OOC2(CCCCC2)OO3)cc1 (stereo unspecified)
inactive: HCT-116 colon 15.5% | HCC-2998 colon 73.4%
active: NCI/ADR-RES ovarian -47.1% | T-47D breast -39.1% | BT-549 breast -31.1% | MDA-MB-435 melanoma -86.5% | SW-620 colon 6.2% | MCF7 breast 9.78% | KM12 colon -73.9%

Nc1ccc(-c2nc3cc(F)ccc3[se]2)cc1F
inactive: NCI/ADR-RES ovarian 91.5% | T-47D breast 14.6% | BT-549 breast 67.8% | MDA-MB-435 melanoma 97.7% | SW-620 colon 97.2% | HCT-116 colon 58.9% | HCC-2998 colon 30.9% | KM12 colon 54%
active: MCF7 breast 5.06%

COc1cccc2c1c(C(=O)C(=O)Nc1cc(C)no1)cn2Cc1ccc(F)cc1
inactive: T-47D breast 68% | BT-549 breast 25.5% | SW-620 colon 15.5% | MCF7 breast 26.9% | HCT-116 colon 34.4% | HCC-2998 colon 58.4% | KM12 colon 16.4%
active: NCI/ADR-RES ovarian -0.189% | MDA-MB-435 melanoma -34.4%

CNC12C3C4C1C1C2C3C41C(=O)N[C@H](C(=O)N(C)[C@H](C[C@@H](OC(C)=O)c1nc(C(=O)N[C@@H](Cc2ccccc2)C[C@H](C)C(=O)OC)cs1)C(C)C)C1CC1 (stereo partly specified)
active: BT-549 breast -34.7% | MDA-MB-435 melanoma -18.5% | HCT-116 colon 2.93% | HCC-2998 colon -60.8% | KM12 colon -9.24%
inactive: NCI/ADR-RES ovarian 62% | T-47D breast 50.9% | SW-620 colon 53.1% | MCF7 breast 15.7%

Cn1cc(C=O)c2nccnc21
inactive: NCI/ADR-RES ovarian 105% | T-47D breast 104% | BT-549 breast 151% | MDA-MB-435 melanoma 106% | SW-620 colon 110% | MCF7 breast 91.4% | HCT-116 colon 116% | HCC-2998 colon 109% | KM12 colon 119%

C[n+]1c(/C=C/c2ccc(N(CCCl)CCCl)cc2)sc2ccccc21
inactive: NCI/ADR-RES ovarian 102% | T-47D breast 16.8% | BT-549 breast 64.3% | MDA-MB-435 melanoma 76.1% | SW-620 colon 23.1% | MCF7 breast 27.3% | HCT-116 colon 48.4% | HCC-2998 colon 84.4% | KM12 colon 74.8%

COC(=O)[C@@H](C[C@H](Cc1ccccc1)NC(=O)c1csc([C@@H](C[C@H](C(C)C)N(C)C(=O)[C@@H](NC(=O)[C@H]2CCCCN2C)C(C)C)OC(C)=O)n1)NC(=O)OCc1ccccc1
inactive: NCI/ADR-RES ovarian 13.9% [9.5 µM] | T-47D breast 78.8% [9.5 µM] | SW-620 colon 26.1% [9.5 µM] | MCF7 breast 27.8% [9.5 µM] | HCC-2998 colon 19.5% [9.5 µM]
active: BT-549 breast -28% [9.5 µM] | MDA-MB-435 melanoma -36% [9.5 µM] | HCT-116 colon 1.64% [9.5 µM] | KM12 colon 1.08% [9.5 µM]

O=NNc1ccccn1
inactive: NCI/ADR-RES ovarian 75.1% | T-47D breast 97.3% | BT-549 breast 90% | MDA-MB-435 melanoma 111% | SW-620 colon 47.8% | MCF7 breast 71.4% | HCT-116 colon 44.4% | HCC-2998 colon 86.7% | KM12 colon 96.7%

COc1ccc(-n2c(C)nc3cc(OC)c(OC)cc3c2=O)cc1OC
inactive: NCI/ADR-RES ovarian 102% | T-47D breast 91.4% | BT-549 breast 102% | MDA-MB-435 melanoma 104% | SW-620 colon 105% | MCF7 breast 91.8% | HCT-116 colon 98.7% | HCC-2998 colon 109% | KM12 colon 104%

CC(=O)O[C@H](C[C@H](C(C)C)N(C)C(=O)[C@@H](NC(=O)[C@H]1CCCCN1C)C(C)C)c1cccc(C(=O)N[C@@H](Cc2ccccc2)C[C@H](C)C(=O)O)n1
active: NCI/ADR-RES ovarian 8.24% | BT-549 breast -8.23% | MDA-MB-435 melanoma -37.7% | HCT-116 colon 2.75% | HCC-2998 colon 9.77% | KM12 colon 4.91%
inactive: T-47D breast 47.7% | SW-620 colon 23.7% | MCF7 breast 15.9%

CNC(=O)Oc1ccc2c(c1)OCO2
inactive: NCI/ADR-RES ovarian 109% | T-47D breast 99.9% | BT-549 breast 97.1% | MDA-MB-435 melanoma 103% | SW-620 colon 107% | MCF7 breast 95.7% | HCT-116 colon 111% | HCC-2998 colon 106% | KM12 colon 101%

CCCCN1CCCC[C@@H]1C(=O)N[C@H](C(=O)N(C)[C@H](CCc1nc(C(=O)N[C@@H](Cc2ccccc2)C[C@H](C)C(=O)OC)cs1)C(C)C)[C@@H](C)CC
inactive: NCI/ADR-RES ovarian 65.7% | T-47D breast 44.2% | BT-549 breast 36.4% | SW-620 colon 63.7% | MCF7 breast 18.5% | HCT-116 colon 31.6% | HCC-2998 colon 61.7% | KM12 colon 28%
active: MDA-MB-435 melanoma -30%

c1cnc2[nH]cc(-c3csc(-c4cn(CCCCN5CCCCC5)c5ccccc45)n3)c2c1
inactive: NCI/ADR-RES ovarian 89.8% | T-47D breast 79.4% | BT-549 breast 105% | MDA-MB-435 melanoma 80.5% | SW-620 colon 76.8% | MCF7 breast 58.9% | HCT-116 colon 81.8% | HCC-2998 colon 95.6% | KM12 colon 85.5%

O=C1C=C2C(=CCOC2O)O1 (stereo unspecified)
inactive: T-47D breast 13.7% | BT-549 breast 52.8% | MCF7 breast 13.3% | HCC-2998 colon 93.3% | KM12 colon 20.5%
active: NCI/ADR-RES ovarian 0.601% | MDA-MB-435 melanoma 5.62% | SW-620 colon -47.3% | HCT-116 colon -69.5%

COc1ccc(S(=O)(=O)Nc2c(/C=C\c3cc(OC)c(OC)c(OC)c3)ccc(OC)c2O)cc1OC
inactive: T-47D breast 100% | BT-549 breast 20.7% | SW-620 colon 22.6% | MCF7 breast 15.7% | HCT-116 colon 12.6% | HCC-2998 colon 22.6%
active: NCI/ADR-RES ovarian 2.42% | MDA-MB-435 melanoma -52% | KM12 colon 4.9%

C/C(=C\c1ccn(-c2ccc(N)cc2)n1)[C@@H]1C[C@@H]2O[C@]2(C)CCC[C@H](C)[C@H](O)[C@@H](C)C(=O)C(C)(C)[C@@H](O)CC(=O)O1
active: NCI/ADR-RES ovarian -2.72% | MDA-MB-435 melanoma -33.6% | HCC-2998 colon -0.702%
inactive: T-47D breast 42.7% | BT-549 breast 26.9% | SW-620 colon 38.3% | MCF7 breast 19.1% | HCT-116 colon 10.4% | KM12 colon 15%

O=[N+]([O-])/C=C\c1ccc(Cl)c(Cl)c1
inactive: NCI/ADR-RES ovarian 101% | T-47D breast 38.3% | HCC-2998 colon 64.1% | KM12 colon 43.6%
active: BT-549 breast 4.99% | MDA-MB-435 melanoma -26.3% | SW-620 colon -6.79% | MCF7 breast -32.4% | HCT-116 colon -52.8%

O=C1C2CC=CCC2C(=O)N1SC(Cl)(Cl)Cl (stereo unspecified)
inactive: NCI/ADR-RES ovarian 104% | T-47D breast 46.3% | BT-549 breast 125% | MDA-MB-435 melanoma 126% | MCF7 breast 83.3% | HCT-116 colon 66.5% | HCC-2998 colon 105% | KM12 colon 103%
active: SW-620 colon 8.03%

Cc1cc(C)c(CBr)c(C)c1
inactive: NCI/ADR-RES ovarian 103% | T-47D breast 101% | BT-549 breast 105% | MDA-MB-435 melanoma 111% | SW-620 colon 103% | MCF7 breast 96.4% | HCT-116 colon 110% | HCC-2998 colon 114% | KM12 colon 105%

CN1CCCCC1C(C)(O)c1ccccc1 (stereo unspecified)
inactive: NCI/ADR-RES ovarian 96.1% | T-47D breast 92.2% | BT-549 breast 87.4% | MDA-MB-435 melanoma 99.2% | SW-620 colon 110% | MCF7 breast 85.7% | HCT-116 colon 93% | HCC-2998 colon 115% | KM12 colon 106%

CN[C@]1(c2ccccc2Cl)CCCC[C@H]1NCCCN1CCN(C)CC1
inactive: NCI/ADR-RES ovarian 101% | T-47D breast 103% | BT-549 breast 102% | MDA-MB-435 melanoma 103% | SW-620 colon 99.4% | MCF7 breast 102% | HCT-116 colon 97.8% | HCC-2998 colon 99.5% | KM12 colon 101%

COC(=O)[C@@H](C)C[C@H](Cc1ccccc1)NC(=O)c1csc([C@@H](C[C@H](C(C)C)N(C)C(=O)[C@@H](NC(=O)[C@H]2CCCCN2C)C2CC2)OC(C)=O)n1
active: NCI/ADR-RES ovarian 8.28% | BT-549 breast -30.6% | MDA-MB-435 melanoma -12.1% | HCT-116 colon 7.53% | KM12 colon 5.07%
inactive: T-47D breast 73% | SW-620 colon 48.4% | MCF7 breast 16.3% | HCC-2998 colon 15.9%

COC[C@@H]1C[C@@]2(C)[C@@H](CC[C@@H]3[C@@H]2CC[C@@]2(C)[C@H]3CC[C@]2(C)O)CC1=O
inactive: NCI/ADR-RES ovarian 101% | T-47D breast 88.2% | BT-549 breast 89.1% | MDA-MB-435 melanoma 108% | SW-620 colon 110% | MCF7 breast 92.7% | HCT-116 colon 96% | HCC-2998 colon 94.9% | KM12 colon 101%

COc1cccc2c1c(C(=O)c1ccco1)cn2Cc1ccc(F)cc1
inactive: NCI/ADR-RES ovarian 104% | T-47D breast 97.2% | BT-549 breast 116% | MDA-MB-435 melanoma 148% | SW-620 colon 109% | MCF7 breast 99.6% | HCT-116 colon 111% | HCC-2998 colon 102% | KM12 colon 116%

ClCCN(CCCl)c1ccc(/C=N/Nc2ncnc3nc[nH]c23)cc1
inactive: NCI/ADR-RES ovarian 98.4% | T-47D breast 59.8% | BT-549 breast 95% | MDA-MB-435 melanoma 79.9% | SW-620 colon 77.6% | MCF7 breast 42.5% | HCT-116 colon 78.4% | HCC-2998 colon 94.6% | KM12 colon 96.6%

CC(=O)/C=C/c1ccc2c(c1)OCO2
inactive: NCI/ADR-RES ovarian 113% | T-47D breast 107% | BT-549 breast 100% | MDA-MB-435 melanoma 85.7% | SW-620 colon 106% | MCF7 breast 101% | HCT-116 colon 99.3% | HCC-2998 colon 109% | KM12 colon 109%

O=C1C(=Cc2cn(Cc3ccccc3)c3ccccc23)C(=O)N(Cc2ccccc2)C(=O)N1Cc1ccccc1
inactive: NCI/ADR-RES ovarian 106% | T-47D breast 51.7% | BT-549 breast 118% | MDA-MB-435 melanoma 108% | SW-620 colon 101% | MCF7 breast 80.3% | HCT-116 colon 76.2% | HCC-2998 colon 97.4% | KM12 colon 101%
